Potency data for 40 compounds are collected here from PubChem BioAssay (NCATS).

Results filed as inconclusive are left out. Where a call stands in place of a potency, no number is given. The source made the active and inactive calls. Calls come from the whole dose curve; as a rule, active = well fitted inhibition curve with a large enough effect; inconclusive = small, poorly fitted or top-dose-only effect, or effect the other way; inactive = flat fitted curve, though single readings scatter.

A short description of the assay: qHTS for Inhibitors of Plasmodium falciparum (CP250) proliferation (AID 504320). To be noted: P. falciparum CP250 in erythrocytes, SYBR Green DNA, 72 h; series mostly up to 6.7 µM. The text has this: Plasmodium falciparum is a virulent malarial parasite that kills 1-2 million people worldwide each year. Malaria not only inflicts tremendous suffering and morbidity on the human population, but has dramatically influenced the course of civilization with profound sociological and economic implications (Shah, S. 2010). Transmitted by mosquitoes, the sporozoite form of the parasite enters the blood stream to infect hepatocytes, where they become merozoites that infect red blood cells (erythrocytes). Within erythrocytes, merozoites begin a […] cycle of growth and division, after which the parasite is released to infect new red blood cells. Gametocytes, which form within erythrocytes as well, circulate in the bloodstream and are ingested by the mosquito, thereby completing the life cycle (see CDC website). To profile malarial lines for differential chemical responses and to identify inhibitors of malarial growth, an assay that measures P. falciparum growth and replication within erythrocytes was employed. This assay uses a DNA binding fluorescent dye (SYBR Green) to detect parasite DNA following cell lysis. Because mature erythrocytes lack DNA, only Plasmodium-derived DNA is detected. The P. falciparum line cp250, derived from a malarial isolate from Cambodia, (Mu, J., et al. 2010) was added to the panel of lines, Dd2, HB3, 7G8 and GB4 in this study. Laboratory of Assay Development and Screening Technology [ADST] and NIH Chemical Genomics Center [NCGC] Boston University, Chemistry Department, Center for Chemical Methodology and Library Development [CMLD-BU] NIH National Institute of Allergy and Infectious Diseases [NIAID]
ADST Assay Protocol Summary: The 1536-well SYBR Green viability assay was based on the method of Bennett et al (2004) and described previously in 1536-well format (Yuan J., et al. 2009). For screening 3 ul culture medium was dispensed into 1536 well black clear bottom plates (Aurora Biotechnologies) using a Multidrop Combi (Thermo Fisher Scientific Inc.), 23 nL compounds in DMSO were added by a pin transfer (Cleveland, P.H. and Koutz, P.J, 2005) using a pin tool-based delivery system (Kalypsys), and 5 ul of erythrocytes infected with P. falciparum one of five lines (cp250, Dd2, HB3, 7G8 or GB4, 0.3% parasitemia, 2.5% hematocrit final concentration) were added. The plates were incubated at 37C in a humidified incubator in 5% CO2 for 72 h, and 2 ul lysis buffer (20 mM Tris HCl, 10 mM EDTA, 0.16% saponin, 1.6% triton X, 10X SYBR Green I (supplied as 10,000X final concentration by Invitrogen) was added to each well. The plates were mixed for 25 sec with gentle shaking and incubated overnight at room temperature in the dark. The following morning, fluorescence intensity at 485(14) nm excitation and 535(25) nm emission wavelengths was measured on an EnVision (Perkin Elmer) plate reader. Plate reads were normalized relative to the control inhibitor (0.29 uM artemisinin) and vehicle (DMSO) wells present on each plate and then corrected by an algorithm using vehicle-only control plates at the beginning and end of the compound plate stack. References Shah, S. (2010). The Fever: how malaria has ruled humankind for 500,000 years. New York, Sarah Crichton Books. CDC web site, http://www.cdc.gov/malaria/about/biology/index.html Mu, J., Myers, R.A., Jiang, H., Liu, S., Ricklefs, S., Waisberg, M., Chotivanich, K., Wilairatana, P., Krudsood, S., White, N.J., et Plasmodium falciparum genome-wide scans for positive selection, recombination hot spots and resistance to antimalarial drugs Nature Genetics 2010, 42, pp 268-271 Bennett TN, Paguio, M., Gligorijevic, B., Seudieu, C., Kosar, A. D., Davidson, E., and Roepe, P. D. Novel, rapid, and inexpensive cell-based quantification of antimalarial drug efficacy Antimicrobial Agents Chemother. 2004, 48(5): pp 1807-10 Yuan J, Johnson RL, Huang RL, Wichterman J, Jiang HY, Hayton K, Fidock DA, Wellems TE, Inglese J, Austin CP, Su XZ. […]
Regarding `Cc1cc(C)c(-c2cc([C@H](C)ON=C[C@@H](C)[C@H](OCc3ccccc3)C(C)C)on2)c(C)c1`, the Potency result was “inactive”.

Take `COC[C@H]1O[C@]2(c3ccccc3)CO[C@@H]1[C@@H](C=Cc1ccccc1)C2`: the Potency result is “inactive”.

On to `C=CC1=C2C=C(C3CC3)N(C(CO)CO)C=C2C(=O)C(C)(OC(=O)c2ccco2)C1=O` (stereo not given), for which the Potency result was “inactive”.

In the case of `C=C(C(C)=O)C(O)c1cccc(OC)c1` (stereo not given), the Potency entry was “inactive”.

On to `O=C1CCCC2=C1[C@H]1O[C@](CCCCN3C(=O)c4ccccc4C3=O)(Cc3ccccc31)O2`, for which the Potency result is “inactive”.

Regarding `C=CCOC(=O)[C@H](O)[C@@H](O)C(=O)OCC=C`, the Potency result was “inactive”.

`COc1ccc2c(c1)C[C@@H](C)O[C@]21C(=O)Nc2ccccc21`: the Potency entry was “inactive”.

With `CC(C)=CCCC(C)=CC=CC1=CC2(C)CC1(C)C(C=C(C)CCC=C(C)C)CC2=O` (stereo not given), the Potency result was “inactive”.

Take `C=CCOC(=O)NC(c1ccc(F)c(F)c1)S(=O)(=O)c1ccc(Cl)cc1` (stereo not given): the Potency entry was “inactive”.

As to `COC1=C(C(=O)c2ccccc2)C(=O)[C@@]2(CC=C(C)C)CC(C#N)C[C@@]1(CC=C(C)C)C2=O` (stereo not given in full), the Potency result was “inactive”.

Turning to `C[C@H]1CC[C@H]2C(=O)N(Cc3ccccc3)C[C@@H](O)CN2[C@H]1c1cccc(Br)c1`, the Potency entry is “inactive”.

As to `Cc1cccc(C)c1Nc1oc(-c2ccccc2)nc1C(C)(C)C`, the Potency result was “inactive”.

`CC(CCN1CCc2nc(-c3ccccc3)c(-c3ccccc3)cc2C1)=NO[C@H](C)CN1CCCCc2nc(C)c(C)cc21`: the Potency result is “inactive”.

Take `CC(=O)OC[C@H]1O[C@@H](ON=C(C)CCN2CCCCc3nc(C)c(C)cc32)[C@H](OC(C)=O)[C@@H](OC(C)=O)[C@H]1OC(C)=O`: the Potency result is “inactive”.

For `CC1(OC(=O)C2CCCC2)C(=O)C=C2C=C(c3ccsc3)N(c3cccc(C#N)c3)C=C2C1=O` (stereo not given), the Potency result is “inactive”.

Regarding `CCc1cc2c(nc1CC)CCN(CCC(C)=NO[C@@H](C)c1cn([C@H](CO)Cc3ccccc3)nn1)C2`, the Potency result was “inactive”.

For `CSc1nnc2c(n1)C[C@H](c1ccccc1)[C@@H](C)[C@@H](C(=O)N1CCCC1)C2`, the Potency entry was “inactive”.

For `C=CCOC(=O)N[C@@H](c1coc2ccccc2c1=O)[C@@H](C)C=CCC(=O)OC`, the Potency result is “inactive”.

`COC(=O)[C@@]1(C=C2c3ccc(F)cc3[C@@H](OC)[C@@H]2C)[C@@H]2OCCC[C@@H]21`: the Potency entry is “inactive”.

On to `CC(C)(C)OC(=O)C1=NOC2(C=CC(=O)C=C2)C1`, for which the Potency result is “inactive”.

Take `COC(=O)[C@H]1O[C@@H](c2cc(OC)c(C)c(OC)c2O)[C@H](C)[C@@H](O)[C@@H]1C`: the Potency result was “inactive”.

In the case of `CCN1C(=NCC(C)C)NC(c2cccc(F)c2)C(C(=O)OC)=C1C` (stereo not given), the Potency entry is “inactive”.

For the compound `COC(=O)N1C2CC3(C)CC(=O)CC1(C)C3c1ccccc12` (stereo not given), the Potency result is “inactive”.

As for `C=CCNC(=O)[C@H]1C=C(OC)C(=O)C[C@H]2c3ccccc3C[C@]12C`, the Potency result is “inactive”.

Take `CCOC(=O)CN1C(=O)[C@]2(OCCC=C[C@@H]2C)c2c(Br)cccc21`: the Potency entry was “inactive”.

Take `COc1cc2c(cc1OC)[C@@H]1O[C@](c3ccsc3)(C2)Oc2cc(-c3ccccc3)oc(=O)c21`: the Potency result is “inactive”.

Take `CCN1C(=O)N[C@@H](CCc2ccccc2)[C@@H](C(=O)OC)[C@H]1C`: the Potency entry was “inactive”.

Regarding `CCCCCCCC1=Cc2ccc(F)cc2C(C(C(C)=O)C(=O)OC)N1C(=O)OC` (stereo not given), the Potency result was “inactive”.

Take `CC1=C2[C@H](O)[C@H]([C@@H](C)C(=O)NCCC(C)C)CC[C@@]2(C)C=CC1=O`: the Potency result is “inactive”.

Consider `C=CCN=C1NC(c2cccc(F)c2)C(C(=O)OC)=C(C)N1Cc1ccccc1` (stereo not given), for which the Potency result is “inactive”.

As for `CCCCc1nc2c(c3c1C[C@H](C)OC3)CN(C(=O)Cc1cccs1)CC2`, the Potency entry was “inactive”.

As to `C[C@@H]1CC[C@H]2C(=O)O[C@H](CN=[N+]=[N-])CN2[C@@H]1c1ccc(Br)cc1`, the Potency entry was “inactive”.

Regarding `CCN1C(=NCc2cc(OC)c(OC)c(OC)c2)N[C@@H](c2ccccc2)[C@H](C(=O)OC)[C@H]1C`, the Potency result is “inactive”.

Consider `CC(=O)N1C(=O)NC(C)=C(C#N)C1c1ccccc1` (stereo not given), for which the Potency entry was “inactive”.

Consider `Cc1cc2c(c(=O)n1-c1ccccc1)[C@H]1O[C@](c3ccsc3)(Cc3ccccc31)O2`, for which the Potency result is “inactive”.

Regarding `C#CCNC(=O)[C@H]1C=C(OC)C(=O)C[C@H]2c3ccccc3C[C@]12C`, the Potency entry was “inactive”.

For `Cn1c(-c2ccccc2)c(O)c(=O)c2ccccc21`, the Potency entry is “inactive”.

Take `CCCCCCC1=Cc2cc(OC)c(OC)cc2C(C(C(C)=O)C(=O)OCC)O1` (stereo not given): the Potency result was “inactive”.

Consider `CC[C@H](C)[C@@H](NC(=O)O[C@@H]1C(=O)c2cc(OC)ccc2O[C@H]1c1ccc(OC)c(Br)c1)C(=O)OC`, for which the Potency result is “inactive”.

For `Cc1noc(C)c1S(=O)(=O)N1CCc2nc(-c3ccccc3)c3c(c2C1)CO[C@@H](C)C3`, the Potency result was “inactive”.
